Laboratory results from PubChem BioAssay.
Values joined by “and” are separate entries in the source; they are usually repeats but may differ in a detail not shown here. Equal entries are not always repeated. Where a SMILES comes first, the peptide text is derived from it. The star is where a group is joined. Boc = CC(C)(C)OC(=O)*

Tests used:
[1] = tested on: Botulinum neurotoxin type F light chain protease (Clostridium botulinum); assay: Clostridium botulinum type F light chain protease inhibitors, microsphere substrate cleavage, validation (AID 588459); conditions: multiplex microsphere protease substrate cleavage assay, flow cytometry; at 10 µM; active compounds read high
[2] = molecular target: Botulinum neurotoxin type A (Clostridium botulinum) (UniProt P0DPI0); assay: BoNT/A light chain protease inhibitors, biochemical, multiplex microsphere flow cytometry, validation set (AID 588460); conditions: at 10 µM, active compounds read high
[3] = molecular target: Lethal factor (Bacillus anthracis) (UniProt P15917); assay: Bacillus anthracis lethal factor inhibition, microsphere flow cytometry protease assay, validation at 10 µM (AID 588461); conditions: multiplex microsphere protease cleavage assay, active compounds read high

Measured: inhibition

Sequence of Lethal factor (Bacillus anthracis) (P15917 whole entry, looked up): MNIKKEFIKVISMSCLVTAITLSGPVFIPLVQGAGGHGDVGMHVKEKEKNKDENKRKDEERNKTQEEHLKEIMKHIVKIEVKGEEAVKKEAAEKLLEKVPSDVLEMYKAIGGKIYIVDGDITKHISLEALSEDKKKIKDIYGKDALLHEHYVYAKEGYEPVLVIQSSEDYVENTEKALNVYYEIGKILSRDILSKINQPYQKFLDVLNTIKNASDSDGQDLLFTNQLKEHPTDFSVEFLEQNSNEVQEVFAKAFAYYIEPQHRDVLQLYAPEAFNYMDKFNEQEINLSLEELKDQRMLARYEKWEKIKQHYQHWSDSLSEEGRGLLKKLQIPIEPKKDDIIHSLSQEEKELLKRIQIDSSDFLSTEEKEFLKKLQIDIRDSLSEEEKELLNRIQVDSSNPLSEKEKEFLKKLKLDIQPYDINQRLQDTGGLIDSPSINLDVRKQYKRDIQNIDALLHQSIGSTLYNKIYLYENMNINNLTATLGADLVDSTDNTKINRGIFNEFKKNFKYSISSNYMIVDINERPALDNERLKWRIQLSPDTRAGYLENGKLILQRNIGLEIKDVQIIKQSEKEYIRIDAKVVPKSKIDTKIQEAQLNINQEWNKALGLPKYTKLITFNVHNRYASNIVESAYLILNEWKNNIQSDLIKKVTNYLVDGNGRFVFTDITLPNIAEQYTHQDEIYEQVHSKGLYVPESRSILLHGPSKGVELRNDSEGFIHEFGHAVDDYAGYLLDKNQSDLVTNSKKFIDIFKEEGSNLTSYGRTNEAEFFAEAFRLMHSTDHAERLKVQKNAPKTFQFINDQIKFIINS
Sequence of Botulinum neurotoxin type A (Clostridium botulinum) (P0DPI0 whole entry, looked up): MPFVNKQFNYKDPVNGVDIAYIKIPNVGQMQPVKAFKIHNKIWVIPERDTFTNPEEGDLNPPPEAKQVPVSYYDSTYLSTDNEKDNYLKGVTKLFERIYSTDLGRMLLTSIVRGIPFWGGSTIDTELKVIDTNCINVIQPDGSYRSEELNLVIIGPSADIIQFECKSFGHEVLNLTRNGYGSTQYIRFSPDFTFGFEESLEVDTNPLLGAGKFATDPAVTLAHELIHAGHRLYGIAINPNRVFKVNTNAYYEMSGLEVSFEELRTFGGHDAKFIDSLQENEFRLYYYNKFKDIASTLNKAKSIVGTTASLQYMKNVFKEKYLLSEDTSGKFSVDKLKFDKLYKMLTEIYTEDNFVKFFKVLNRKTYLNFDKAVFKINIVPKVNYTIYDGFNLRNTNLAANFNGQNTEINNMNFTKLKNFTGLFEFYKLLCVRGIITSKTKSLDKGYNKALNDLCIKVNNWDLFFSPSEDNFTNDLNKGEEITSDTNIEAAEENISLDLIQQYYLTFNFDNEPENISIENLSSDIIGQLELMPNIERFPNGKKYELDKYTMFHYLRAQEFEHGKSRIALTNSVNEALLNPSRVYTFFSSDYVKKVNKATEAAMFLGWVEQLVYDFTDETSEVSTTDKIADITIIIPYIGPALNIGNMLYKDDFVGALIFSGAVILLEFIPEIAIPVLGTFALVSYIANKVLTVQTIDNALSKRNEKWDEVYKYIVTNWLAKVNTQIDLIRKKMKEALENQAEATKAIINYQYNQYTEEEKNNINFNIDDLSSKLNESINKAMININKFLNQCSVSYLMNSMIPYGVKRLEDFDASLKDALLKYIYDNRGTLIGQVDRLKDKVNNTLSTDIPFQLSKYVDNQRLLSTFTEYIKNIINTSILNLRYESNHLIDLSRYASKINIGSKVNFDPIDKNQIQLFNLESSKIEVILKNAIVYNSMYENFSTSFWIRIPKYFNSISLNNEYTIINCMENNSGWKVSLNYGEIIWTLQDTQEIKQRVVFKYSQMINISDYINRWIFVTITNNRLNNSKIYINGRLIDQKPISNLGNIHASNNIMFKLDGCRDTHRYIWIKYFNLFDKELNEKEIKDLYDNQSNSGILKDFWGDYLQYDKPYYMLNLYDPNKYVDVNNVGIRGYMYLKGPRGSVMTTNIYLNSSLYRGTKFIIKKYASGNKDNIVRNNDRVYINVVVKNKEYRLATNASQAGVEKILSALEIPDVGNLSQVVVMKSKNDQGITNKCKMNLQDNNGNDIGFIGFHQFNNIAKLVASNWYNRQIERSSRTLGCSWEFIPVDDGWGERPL

CSc1ccc(/C=N/N2CCN(Cc3ccc(C)cc3C)CC2)cc1
inactive: [1] -0.3% | [2] -0.6% | [3] -0.3%

CCN(CC)C1=C(Cl)C(=O)C(Cl)C12OCCO2 (stereo unspecified)
inactive: [1] 1% | [2] 0.6% | [3] -1%

COc1ccc2[nH]c(CN3CCN(CC(C)C)C(CCO)C3)c(C)c2c1 (stereo unspecified)
inactive: [1] 2.4% | [2] 1.6% | [3] 3.1%

CN(C)c1ccc(C(CN)c2c[nH]c3ccccc23)cc1 (stereo unspecified)
inactive: [1] -5.8% | [2] -1.5% | [3] -3.4%

O=C(O)c1ccccc1Nc1cccc(C(F)(F)F)c1
inactive: [1] -4.2% | [2] -0.9% | [3] 1.9%

COc1ccc(C(=O)NC(=O)NC2(C(Cl)(Cl)Cl)OCCO2)cc1
inactive: [1] 0.9% | [2] -1.2% | [3] 3.1%

CCn1cc(C(=O)O)c(=O)c2cc(F)c(N3CCNCC3)cc21
inactive: [1] -0.1% | [2] -0.5% | [3] 2.3%

O=C1C(Cc2ccccc2)NC(=S)N1c1ccccc1 (stereo unspecified)
inactive: [1] 3.8% | [2] 0.9% | [3] -7.8%

CC12CCC(C(=O)Nc3ccccc3Br)(C/C1=N\O)C2(C)C (stereo unspecified)
inactive: [1] -3.6% | [2] -0.7% | [3] -6.5%

Cc1ccc(S(=O)(=O)Nc2ccc(S(=O)(=O)Nc3cc(C)nc(C)n3)cc2)cc1
inactive: [1] -1.8% | [2] 0.6% | [3] 0.7%

COc1cccc(OC)c1C(=O)Nc1nc2ccc([N+](=O)[O-])cc2s1
inactive: [1] 7.7% | [2] 3.3% | [3] 7.5%

C=CCNC(=O)c1ccc(-c2cccc([N+](=O)[O-])c2)o1
inactive: [1] -1.3% | [2] -0.6% | [3] -3%

O=C1Nc2ccc3sc4ccccc4c3c2C1=O
inactive: [1] -1.1% | [2] -0.8% | [3] 1.4%

C#CCN1C(=O)C(O)(c2c(C)[nH]c3ccccc23)c2ccccc21 (stereo unspecified)
inactive: [1] 0.4% | [2] 0.5% | [3] -3.2%

CC12COC3(C(=O)Nc4ccc(F)cc4)CC1CCC32C (stereo unspecified)
inactive: [1] 3.3% | [2] 1% | [3] -1.8%

COc1cc(C(=O)NCCc2c[nH]c3ccccc23)ccc1OCc1c(C)noc1C
inactive: [1] 3.6% | [2] -1.7% | [3] 0.2%

COc1cc(NC(=O)N[C@@H](Cc2ccccc2)C(=O)O)cc(OC)c1
inactive: [1] 1.2% | [2] 0.4% | [3] -2.8%

Cc1ccc(N(CC2=NCCN2)c2cccc(O)c2)cc1
inactive: [1] -1.3% and 3.1% and -7.5% | [2] -1.3% and -1.2% and -1.7% | [3] -2.4% and -9.5% and -5.2%

N#C/C(=C/c1ccccc1)C(=O)NCc1ccccc1
inactive: [1] 5.2% | [2] 0.1% | [3] -7.6%

Cc1ccc(S(=O)(=O)N[C@@H](Cc2ccccc2)C(=O)CCl)cc1
inactive: [1] -3.3% | [2] 1.2% | [3] 3.4%

NNC(=O)c1ccncc1
inactive: [1] 1.1% | [2] -0.2% | [3] 5.3%

CN(Cc1ccccc1)CC(O)COc1ccc(CNCc2cccnc2)cc1 (stereo unspecified)
inactive: [1] -3.8% | [2] 0.2% | [3] -5.3%

C=CCNC(=S)N1CCc2c([nH]c3ccccc23)C1C (stereo unspecified)
inactive: [1] 1.4% | [2] 0.4% | [3] 0.1%

COc1cc2c(cc1OC)C1(CCCCC1)CN(C)C2
inactive: [1] 1.7% | [2] -1.2% | [3] -1.7%

O=C(O)C1Cc2ccccc2CN1S(=O)(=O)c1ccccc1 (stereo unspecified)
inactive: [1] 0.8% | [2] 0.6% | [3] -3.3%

CC(NC(=O)OCc1ccccc1)C(=O)N1CC(O)CC1C(=O)O (stereo unspecified)
inactive: [1] 3.2% | [2] -0.7% | [3] 1.4%

C/C(=N\NC(=O)C1(C)CC1(Br)Br)c1ccc([N+](=O)[O-])cc1 (stereo unspecified)
inactive: [1] 2.6% | [2] 0.4% | [3] -7.9%

Cc1c2c(nc3c(C)cccc13)OC(C)C2 (stereo unspecified)
inactive: [1] 2.9% | [2] -2.4% | [3] -4.3%

C=CCC1(Cl)C(=O)C(Cl)=C(N2CCOCC2)C1(OC)OC (stereo unspecified)
inactive: [1] -1.2% | [2] -1.2% | [3] 0%

CN1CCN(C2=Nc3cc(Cl)ccc3Nc3ccccc32)CC1
inactive: [1] -0.2% | [2] -0.4% | [3] -6.6%

COc1ccc(Cc2noc(CN(C)CC3(N4CCOCC4)CCCCC3)n2)cc1OC
inactive: [1] 7.7% | [2] 4.3% | [3] -0.4%

O=c1oc2c(CN3CCCCC3)c(O)ccc2c2c1CCCCC2
inactive: [1] 4.3% | [2] 0.5% | [3] 1.1%

Cc1coc2cc3oc(=O)c(CCC(=O)O)c(C)c3cc12
inactive: [1] 3.6% | [2] -2% | [3] -2.2%

O=C1OC(=O)C2C1[C@@H]1CC[C@H]2O1 (stereo partly specified)
inactive: [1] 1.3% | [2] 0.8% | [3] -0.9%

COc1ccc2cc[nH]c2c1
inactive: [1] -1.5% | [2] -0.4% | [3] 2.8%

O=C1OC(c2ccccc2)=C/C1=C/c1cccs1
inactive: [1] 6.4% | [2] 1.5% | [3] 0.7%

CCc1oc2ccccc2c1C(=O)c1cc(Br)c(O)c(Br)c1
inactive: [1] -6.8% | [2] -0.5% | [3] -0.4%

CC(=O)CC(c1ccc([N+](=O)[O-])cc1)c1c(O)c2ccccc2oc1=O (stereo unspecified)
inactive: [1] 0.7% | [2] 0.2% | [3] -1.2%

Cc1cccc(Nc2ccccc2C(=O)O)c1C
inactive: [1] -3.6% | [2] -1.1% | [3] -6%

O=C(/C=C/c1ccccc1)c1ccccc1
inactive: [1] -1.7% | [2] -0.6% | [3] -0.6%

CC(=O)Nc1ccc(OS(=O)(=O)c2c(C)cc(C)cc2C)cc1
inactive: [1] -3.3% | [2] -1% | [3] -0.9%

CN1[C@@H](CC(=O)c2ccccc2)CCC[C@H]1C[C@H](O)c1ccccc1
inactive: [1] 3.2% | [2] -1% | [3] -2.2%

CCn1c(N2CCN(CC(=O)c3c(C)n(C)c4ccc(OC)cc34)CC2)nc2c1c(=O)[nH]c(=O)n2C
inactive: [1] -1.4% | [2] -0.8% | [3] -10.7%

CCSc1nc(O)c(C2OC(=O)c3c2ccc(OC)c3OC)c(=O)n1CC (stereo unspecified)
inactive: [1] -0.7% | [2] 0.5% | [3] -2.4%

O=C(NCc1ccc(N2CCCC2=O)cc1)c1cccc(Cl)c1
inactive: [1] -4.5% | [2] -2.2% | [3] 1%

CC(C)CC(=O)Nc1ccc2oc(-c3ccncc3)nc2c1
inactive: [1] 1.4% | [2] 0.3% | [3] -2.1%

COC(=O)c1ccc(NC(=O)c2ccccc2SC)cc1
inactive: [1] -4.7% | [2] -0.2% | [3] -5.4%

O=C(NC(CO)Cc1ccc([N+](=O)[O-])cc1)C(Cl)Cl (stereo unspecified)
inactive: [1] 0.6% | [2] -1.5% | [3] -1.4%

NC(CO)C(=O)NNCc1ccc(O)c(O)c1O (stereo unspecified)
inactive: [1] -15.8% | [2] -11.2% | [3] -25.4%

Cc1ccc(C(=O)COC(=O)c2cccc(N3C(=O)c4c(C)nc5ccccc5c4C3=O)c2)cc1C
inactive: [1] -1.2% | [2] -1.1% | [3] -0.1%

CN(C)CCOC(c1ccccc1)c1ccccc1
inactive: [1] -0.7% | [2] 0.3% | [3] -5%

O=C(NC(=S)Nc1ccc2c(c1)OCCO2)c1ccccc1F
inactive: [1] 2.3% | [2] 0.4% | [3] -3%

CC(=O)O[C@H]1C(=O)[C@@]2(C)[C@H]([C@H](OC(=O)c3ccccc3)[C@]3(O)C[C@H](OC(=O)[C@H](O)C(NC(=O)c4ccccc4)c4ccccc4)C(C)=C1C3(C)C)[C@]1(OC(C)=O)CO[C@@H]1C[C@@H]2O (stereo partly specified)
inactive: [1] 1.1% | [2] -0.8% | [3] 4.6%

CC(C)(C)OC(=O)N1CCCC1C(=O)NC(Cc1ccccc1)C(=O)O (stereo not drawn) (Boc-Pro-Phe-OH; configuration not given here)
inactive: [1] -2.1% | [2] -0.8% | [3] -0.3%

CC[n+]1c(C)sc2cc(C)ccc21
inactive: [1] 3.6% | [2] 1.9% | [3] -1.6%

NS(=O)(=O)c1cc2c(cc1C(F)(F)F)NCNS2(=O)=O
inactive: [1] 0.5% | [2] -0.4% | [3] 5.4%

O=c1c(C(c2ccccc2)c2c(O)sc3ccccc3c2=O)c(O)sc2ccccc12
inactive: [1] -0.8% | [2] 1.7% | [3] 2.4%

COc1ccc(CCNC(=O)c2c(O)c3c([nH]c2=O)CCCC3)cc1
inactive: [1] 2.6% | [2] 0.3% | [3] -14.2%

O=c1c(-c2ccccc2)c(O)c2cccc3c2n1CCC3
inactive: [1] 3.3% | [2] 0.8% | [3] 10.4%

CCSC(SCC)[C@H](O)[C@@H](O)[C@H](O)[C@H](O)CO
inactive: [1] 3.3% | [2] -0.7% | [3] -1.5%

C/C=C/c1ccc(OCCCCN2CC(C)CC(C)C2)c(OC)c1 (stereo unspecified)
inactive: [1] 3.1% | [2] -0.5% | [3] -6%

COc1ccc(CCNc2ncnc3c2[nH]c2cc(OC)c(OC)cc23)cc1OC
inactive: [1] -0.5% | [2] -0.5% | [3] -0.7%
